# Sampled rows, rich in hits. Any-hit rate of the full collection: about 11%.
# Pf growth 96h: P. falciparum growth inhibition at 96 hour, primary screen for plastid delayed-death inhibitors | Potency, µM (top dose mostly 28.7 µM), most hits filed as inhibitors | actives 6.9% (n = 320,000) | P. falciparum luciferase reporter growth, 96 h
#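 Erythrocytes infected with luciferase-expressing P. falciparum were dispensed at 2% hematocrit and 0.05% parasitemia (final), then incubated with compounds 96 hours at 37 C in 5% CO2. Luminescence after detection reagent addition reported growth.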
# NS1 function inh: influenza NS1 inhibition. Potency, µM (series often up to 46.1 µM). actives 0.4% (n = 270,000); calls by dose curve; note: actives are rising curves; nearly all actives have a fitted effect of over 50% in size
#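 In this qHTS, NS1 from influenza A is expressed in budding yeast, where it slows growth. Cells are switched from glucose to 2% galactose medium (pH 6.0, -URA), treated with compound, and growth recovery is read at OD600.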
# HCV inh: blocks hepatitis C virus; Huh7.5.1 HCVcc-Cre infection, luciferase reporter, 44 h; actives 3.4% (n = 340,000); Potency, µM (doses to about 41.8 µM), actives largely listed as inhibitors
#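 Whole-lifecycle infectious HCVcc-Cre system; cells 1,000/well, compound then virus (~0.5 moi) added 4 h after plating, 44 h culture. Luciferase read 15 sec following 15 min substrate incubation, room temp.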
# VACV mCherry inh: inhibitors of vaccinia virus infection (mCherry reporter signal); Vaccinia virus mCherry reporter infection, fluorescence; Potency, µM (highest dose often 36.5 µM), actives largely listed as inhibitors; actives 0.63% (n = 310,000); AID 720579; calls by dose curve; tested in A549 cells; note: nearly all actives have a fitted effect of over 35% in size
# Pf growth 48h: P. falciparum growth inhibition at 48 hours (one generation); AID 504832; Potency, µM (top dose mostly 28.7 µM), actives largely listed as inhibitors; P. falciparum luciferase growth in erythrocytes, 48 h; actives 5.9% (n = 310,000)
#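 Growth was read as firefly luciferase luminescence after a 48 h, 37 C, 5% CO2 exposure of compounds to reporter-bearing P. falciparum cultures (0.1% parasitemia, 2% hematocrit final) in Albumax-supplemented RPMI 1640.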
# VACV Venus inh: inhibitors of vaccinia virus (Venus reporter); actives 0.46% (n = 330,000); Potency, µM (highest dose often 36.5 µM), hits mostly inhibitors; Vaccinia virus Venus reporter expression, fluorescence; calls by dose curve; tested in A549 cells; note: nearly all actives have a fitted effect of over 30% in size
# Hits are given with their value; i = inactive; ? = inconclusive; nt = not tested or not shown; [ ] = another dose, or the depositor's remark. Unless noted, calls come from the whole dose curve; as a rule, active = well fitted inhibition curve with a large enough effect; inconclusive = small, poorly fitted or top-dose-only effect, or another doubt; inactive = no such curve, though single readings can be large or run the other way.
SMILES,Pf growth 96h,NS1 function inh,HCV inh,VACV mCherry inh,Pf growth 48h,VACV Venus inh
CN(CC(=O)Nc1ccc(Cl)cc1)C(=O)c1cc(-c2cccs2)nn1-c1ccccc1,i,nt,?,i,i,i
COc1ccc(C(CNC(=O)c2oc3cc(C)c(Cl)cc3c2C)N2CCCCC2)cc1 (configuration not stated),i,i,i,i,5.2µM,i
O=C1CC(N(CCc2ccccc2)C(=S)Nc2ccccc2)C(=O)N1c1ccc(F)cc1 (configuration not stated),?,i,i,nt,?,nt
Cc1cc(Nc2ccc(Br)cc2)nc(-c2ccccc2O)n1,i,i,12.6µM,nt,i,nt
N#Cc1ccc[n+](CC(=O)c2ccc(Cl)cc2)c1,7.38µM,i,i,i,i,i
O=C(c1ccccc1F)N1CCN(c2ccc([N+](=O)[O-])cc2-n2cccc2)CC1,?,i,i,nt,?,nt
Nc1nc2c(s1)CC(c1ccccc1)CC2 (configuration not stated),5.22µM,i,i,?,i,i
Clc1ccc(N/N=C/c2ccncc2)cc1Cl,1.2µM,i,?,i,2.3µM,i
Cc1ccc(S(=O)(=O)Nc2ccc(-c3csc(-c4ccccc4)n3)cc2)cc1,i,i,10µM,?,i,i
C/C=C(/C)C(=O)O[C@@H]1c2c(ccc3ccc(=O)oc23)O[C@@H]1C(C)(C)OC(C)=O,5.86µM,i,i[8.37 µM],i,i,i
Cc1cc(C)cc(NC(=S)Nc2cccc3cnccc23)c1,?,nt,i,?,2.1µM,i
COc1ccccc1NS(=O)(=O)c1cc(NC(=O)c2cccs2)ccc1N1CCCCC1,3.7µM,?,i,i,?,i
CCCOC(=O)c1ccc(OCC(O)CN2CCN(C(=O)c3ccccc3)CC2)cc1 (configuration not stated),nt,i,i,nt,i,i
COc1cccc(CSc2nc3cc(OC)c(OC)cc3c3nc(CCn4nc(C)cc4C)nn23)c1,nt,nt,nt,i,nt,i
CC(C)C(C)(C#N)NC(=O)CSc1ncnc2sc(-c3ccccc3)cc12 (configuration not stated),nt,i,13µM,?,i,?
COc1ccc(N2CCN(C(c3cccc(OC)c3OC)c3nnnn3C3CCCC3)CC2)cc1 (configuration not stated),i,i,?,nt,?,i
O=C(NCCN1CCCc2ccccc21)C1CCC(=O)N(CCc2ccccc2)C1 (configuration not stated),i,i,i,nt,i,nt
CCCCCn1c(CCC(=O)Oc2ccccc2OC)nc2c1c(=O)[nH]c(=O)n2CCCC,13.1µM,i,i,nt,nt,i
O=C(CSCc1ccc(Cl)cc1)Nc1ccc2c(c1)OCO2,11.7µM,i,i,i,i,i
N#C/C(=C\c1ccccc1)C(=O)OCC(=O)N1CCCC1,i,nt,i,nt,9.3µM,nt
CS(=O)(=O)c1ccc(Cl)c(NC(=O)c2ccc3ccccc3c2)c1,?,i,i,i,i,i
O=C(c1ccc(Cl)c(S(=O)(=O)N2CCCCCC2)c1)N1CCN(c2ccccn2)CC1,?,i,7.1µM,?,nt,?
Cc1ccccc1N1CCN(C2CCCN(C(=O)CSc3ccccn3)C2)CC1 (configuration not stated),nt,nt,nt,i,nt,i
COc1ccccc1CC(=O)Nc1ccc2[nH]ncc2c1,i,i,i,i,10.4µM,i
Nc1nc(CSc2nc3ccccc3s2)nc(N2CCOCC2)n1,i,i,i,i,i,i
SMILES,Pf growth 96h,NS1 function inh,HCV inh,VACV mCherry inh,Pf growth 48h,VACV Venus inh
COc1ccc(CC(=O)Nc2nc(-c3cc(OC)ccc3OC)cs2)cc1,?,i,12.6µM,11.2µM,i,?
O=C(O)CN1C(=O)/C(=C\c2cccc(OCc3ccc(Cl)cc3)c2)SC1=S,?,i,i,nt,i,nt
O=C(c1ccc(Br)cc1)c1sc(N2CCOCC2)nc1-c1ccccc1,i,i,7.9µM,i,?,i
CC(C)Oc1cccc(C(=O)NC(=S)N2CCN(c3ccc(C(F)(F)F)cc3[N+](=O)[O-])CC2)c1,i,i,?,nt,i,i
COc1cc(OC)cc(-c2cc3nc(C)c(CCC(=O)O)c(C)n3n2)c1,9.28µM,i,i,i,nt,i
COc1cc(/C=N/NC(=O)c2ccc(Cl)cc2)ccc1OCC(=O)N1CC(C)OC(C)C1 (configuration not stated),i,nt,i,i,i,i
O=C1OC(c2cccs2)=N/C1=C/c1ccc(-c2cccc(C(=O)O)c2)o1,i,i,i,nt,i,nt
CS(=O)(=O)Nc1cccc(-c2cncnc2NCc2cccs2)c1,nt,nt,nt,i,nt,i
CCC[C@H](N[C@@H](CCC)[C@H](O)c1ccccc1)[C@H](O)c1ccccc1,nt,nt,i,i,nt,i
Cc1cc(N/N=C/c2ccc(F)cc2)nc(NCc2ccccc2)n1,?,i,11µM,?,0.41µM,i
O=C(NCc1ccco1)c1ccccc1NS(=O)(=O)c1cccs1,?,i,i,nt,i,nt
CCC(C)(C)n1nnnc1C(c1cc2ccc(OC)cc2[nH]c1=O)N1CCN(C2CCCCC2)CC1 (configuration not stated),nt,i,?,nt,10µM,nt
CCCCC1=CC2=CC(=O)C(C)(OC(=O)CC)C(=O)C2=CN1c1ccc(OC)cc1 (configuration not stated),9.3µM,i,i,i,12µM,i
COCc1cc(Sc2ccc(OC)cc2)nc(-c2ccccc2)n1,?,nt,?,i,?,i
COc1ccc(OC)c(-c2csc(NC(=O)Cc3ccccc3)n2)c1,?,i,?,?,?,?
Cc1cc(C)n2nc(SCc3nnc(SCc4ccccc4)s3)nc2n1,?,i,i,i,i,i
CCn1c(=O)c2c(nc3n2CC(C)CN3CCc2ccccc2)n(C)c1=O (configuration not stated),8.28µM,i,i,nt,11.7µM,nt
CCOc1ccc(N(CC(=O)Nc2ccccc2OCC)S(=O)(=O)c2c(C)noc2C)cc1,11.7µM,i,11.2µM,nt,?,nt
COc1ccc(/C(C)=N/NC(=O)c2cc(-c3cccnc3)nc3ccccc23)cc1,i,i,i,i,i,i
C/C(=N/NC(=O)c1cc(O)c(O)c(O)c1)c1ccc([N+](=O)[O-])cc1,i,nt,i,i,9.28µM,i
COc1ccc(CCNC(=O)c2cc(S(=O)(=O)N3CCCC3)cn2C)cc1OC,i,?,?,i,i,i
COc1ccc(CC(C)Nc2cccc(SC)c2)cc1 (configuration not stated),8.3µM,i,i,nt,i,nt

# Source: PubChem (National Center for Advancing Translational Sciences (NCATS))
